Compounds without any hit were thinned out: in the full panel of roughly 79,000, 15% have a hit. A number with no mark means an inactive call. Calls of active or inactive are those of the source. No stated cut-off is given here; in the data, active means growth inhibition above about 70%; inactive means the rest.
Assays:
[1] = NCI Yeast Anticancer Drug Screen. Data for the rad50 strain (AID 155);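 further: 0% = growth of vehicle-only cultures of the same strain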; conditions: S. cerevisiae rad50 strain growth inhibition, active compounds read high
Method in brief: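 Genetically altered yeast (DNA repair pathway); compound treatment; growth inhibition vs vehicle ctrl.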

[2] = NCI Yeast Anticancer Drug Screen. Data for the mec2-1 strain (AID 157); conditions: S. cerevisiae mec2-1 strain, active compounds read high
Method in brief: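 Test agents were screened against the mec2-1 yeast strain, with defined DNA repair or cell cycle alteration. Growth was scored as inhibition against vehicle-only controls.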

[3] = NCI Yeast Anticancer Drug Screen. Data for the sgs1 mgt1 strain (AID 161);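 further: 0% = growth of cultures given vehicle only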; conditions: S. cerevisiae sgs1 mgt1 strain, active compounds read high
Method in brief: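 Genetically altered yeast, compound exposure, growth inhibition relative to vehicle.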

[4] = NCI Yeast Anticancer Drug Screen. Data for the cln2 rad14 strain (AID 165);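 further: 0% = growth equal to vehicle treated cultures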; conditions: S. cerevisiae cln2 rad14 strain, active compounds read high
Method in brief: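 Growth of compound-exposed yeast (cln2 rad14 genotype) measured and expressed as inhibition relative to vehicle.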

[5] = NCI Yeast Anticancer Drug Screen. Data for the bub3 strain (AID 167); conditions: S. cerevisiae bub3 mutant strain, active compounds read high
Method in brief: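 Yeast carrying a defined mutation is treated with each compound, and growth is compared with that of vehicle-exposed cells to give inhibition.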

[6] = NCI Yeast Anticancer Drug Screen. Data for the mlh1 rad18 strain (AID 175); conditions: S. cerevisiae mlh1 rad18 strain growth inhibition, active compounds read high
Method in brief: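 In this whole-cell yeast screen, a strain with altered DNA damage repair is challenged with compound, and its growth is measured against matched vehicle-treated controls.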

[7] = at 5.0 µM (retest, dose inferred, filed as 0.5)
[8] = at 50.0 µM (retest, dose inferred, filed as 5.0)

Compound | growth inhibition [1, 7] | growth inhibition [1, 8] | growth inhibition ([1]; at 50.0 µM) | growth inhibition [2, 7] | growth inhibition [2, 8] | growth inhibition ([2]; at 50.0 µM) | growth inhibition [3, 7] | growth inhibition [3, 8] | growth inhibition ([3]; at 50.0 µM) | growth inhibition [4, 7] | growth inhibition [4, 8] | growth inhibition ([4]; at 50.0 µM) | growth inhibition [5, 7] | growth inhibition [5, 8] | growth inhibition ([5]; at 50.0 µM) | growth inhibition [6, 7] | growth inhibition [6, 8] | growth inhibition ([6]; at 50.0 µM)
Cc1cc(N(CCC#N)CCC#N)ccc1/C(N=Nc1cccc([N+](=O)[O-])c1)=N/NC(=O)c1cc(Cl)ccc1O | 8% | 47% | 63.4% | 8% | 25% | 47% | 9% | 49% | 66% | -1% | 28% | 23.9% | 8% | 58% | 79.3% (active) | 12% | 29% | 31.9%
COc1cc(C2c3cc4c(cc3[C@@H](Nc3ccc5c(c3)OCCO5)C3COC(=O)[C@H]23)OCO4)cc(OC)c1O (stereo not given in full) | 96% (active) | 93% (active) | 85.2% (active) | 97% (active) | 94% (active) | 91.2% (active) | 99% (active) | 99% (active) | 87.3% (active) | 98% (active) | 99% (active) | 85.8% (active) | 98% (active) | 99% (active) | 87.2% (active) | 95% (active) | 90% (active) | 88.8% (active)
CC(=O)O[C@H]1CC[C@H]2[C@@H]3CCc4cc(O)c(I)cc4[C@H]3CC[C@]12C | 12% | 84% (active) | 51.3% | 0% | 58% | 43.8% | 23% | 93% (active) | 72.4% (active) | 21% | 75% (active) | 45% | 20% | 82% (active) | 47.5% | 6% | 80% (active) | 63.4%
C=C/C=C/CC=C | -151% | 38% | 34.2% | -48% | -41% | 1.2% | -62% | -38% | 6.6% | -45% | -50% | 85.3% (active) | -60% | -46% | 21.4% | -120% | -90% | 59.9%
Cc1ccc(C2SCc3nc4ccccc4n32)cc1 (stereo not given) | -4% | 51% | 31.2% | -38% | 39% | 20.8% | -26% | 57% | 49.1% | 2% | 46% | 34% | -2% | 93% (active) | 70.4% (active) | 13% | 86% (active) | 48.9%
CCOC(=O)c1cc2c(nc1N)/C(=C/c1ccccc1)CCCC2 | 39% | 95% (active) | -24.4% | 31% | 96% (active) | -34.6% | 34% | 96% (active) | -29.2% | 19% | 80% (active) | -15.4% | 42% | 97% (active) | -11.4% | 37% | 95% (active) | -21.1%
C[N+](C)(C)CCC(=O)c1ccco1 | 7% | 99% (active) | 99.5% (active) | 16% | 100% (active) | 99.7% (active) | 10% | 99% (active) | 99.5% (active) | 8% | 99% (active) | 96% (active) | 7% | 99% (active) | 99.7% (active) | 4% | 99% (active) | 99.2% (active)
CC1CC(C)C(C)C(CO)C1 (stereo not given) | 8% | -3% | -22.4% | 4% | -3% | -3.2% | -8% | -1% | -22.6% | -1% | -3% | 40% | 0% | 4% | -0.05% | 6% | -5% | -12.2%
COc1ccc(C(=O)C(CCC(=O)/C=C/c2ccccc2)S(C)(=O)=O)cc1 (stereo not given) | 8% | 10% | 9.25% | -12% | 15% | 3.5% | 5% | 13% | 17.2% | 2% | -8% | 39.9% | -7% | 6% | 0.7% | 0% | -5% | 2.4%
CC(=O)/C(=C\c1ccccc1Cl)C(=O)CCN(C)C | -35% | 93% (active) | 37.4% | 8% | 96% (active) | 38.1% | 0% | 94% (active) | 74% (active) | 6% | 97% (active) | 20.6% | 7% | 97% (active) | 18.4% | -17% | 97% (active) | 80.8% (active)
CS(=O)(=O)OC1COC2C(I)COC12 (stereo not given) | -1% | 55% | 7.85% | 3% | 58% | -11.8% | -1% | 83% (active) | 1.85% | 5% | 30% | 13.7% | -1% | 83% (active) | 77.3% (active) | 2% | 84% (active) | 19.9%
C/C(=N\NC(=S)N1CCN(Cc2ccccc2)CC1)c1ccccn1 | 23% | 76% (active) | 90.3% (active) | 23% | 85% (active) | 88.8% (active) | 12% | 80% (active) | 31.2% | 8% | 73% (active) | -14.7% | 31% | 96% (active) | 11.7% | 15% | 74% (active) | 81.6% (active)
O=C(Nc1ccccc1F)C(Br)C(Br)c1ccccc1 (stereo not given) | 6% | 97% (active) | 98.6% (active) | 8% | 90% (active) | 99% (active) | 23% | 97% (active) | 99.4% (active) | 6% | 36% | 99.1% (active) | -1% | 95% (active) | 99% (active) | 29% | 95% (active) | 98.9% (active)
Cc1ccc(N)c(Cc2c(O)ccc3ccccc23)c1 | 2% | 79% (active) | 98.2% (active) | 4% | 75% (active) | 98.7% (active) | 1% | 79% (active) | 98.8% (active) | -7% | 64% | 98.5% (active) | 0% | 66% | 98.7% (active) | 1% | 82% (active) | 98.6% (active)
N#CSCc1c(Cl)cccc1Cl | 57% | 59% | 81.7% (active) | 40% | 48% | 75.8% (active) | 18% | 92% (active) | 82.7% (active) | 68% | 94% (active) | 64.5% | 64% | 95% (active) | 79.1% (active) | 30% | 48% | 79.8% (active)
CCN(CC)CCOC(=O)c1ccc(N=Nc2cc(Cl)c(C)cc2O)cc1 | 26% | 98% (active) | 99.3% (active) | 29% | 99% (active) | 99.2% (active) | 55% | 99% (active) | 95.2% (active) | 13% | 98% (active) | 99% (active) | 58% | 99% (active) | 99.1% (active) | 28% | 99% (active) | 99.1% (active)
CCOC(=O)c1csc(/C=C/c2cc(OC)c(OC)c(OC)c2)n1 | 0% | 3% | -1.2% | -1% | 1% | 0.9% | -2% | 41% | 46.4% | -4% | -3% | -19.5% | 1% | 6% | 11.9% | -2% | 3% | -8.1%
COc1ccc(/C=C/c2c[n+]([O-])ccc2[N+](=O)[O-])cc1 | 14% | 95% (active) | 77% (active) | 18% | 97% (active) | 72.2% (active) | 37% | 96% (active) | 63.9% | 12% | 95% (active) | 38.4% | 9% | 97% (active) | 9.35% | 46% | 96% (active) | 98% (active)
Cc1ccc(O)c(C(c2cccc(C(c3cc(C)ccc3O)c3cc(C)ccc3O)c2)c2cc(C)ccc2O)c1 | 66% | 94% (active) | 95.5% (active) | 54% | 97% (active) | 95.4% (active) | 31% | 97% (active) | 95% (active) | 66% | 96% (active) | 91.6% (active) | 72% (active) | 96% (active) | 95.7% (active) | 78% (active) | 96% (active) | 95.8% (active)
CCOC(C)c1ccccc1 (stereo not given) | 39% | 90% (active) | -37% | 42% | 99% (active) | -5.85% | 16% | 62% | 30.8% | 10% | 59% | -16.9% | 19% | 99% (active) | -0.8% | 64% | 99% (active) | -0.2%
